Test results: PubChem BioAssay
Values joined by “and” are separate entries in the source; they are usually repeats but may differ in a detail not shown here. Equal entries are not always repeated.

Target: Concanavalin-A (Canavalia ensiformis) (UniProt P02866)
Assay: compounds binding concanavalin A lectin – biochemical, small-molecule microarray, Alexa647 label, 635 nm, artefact control for SMM control protein annotation, primary screen (AID 1127);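 note: z combines 667 nm emission intensity with signal-to-noise across three replicate slides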
Conditions: ConA-A647 binding fluorescence, higher = more signal

Sequence of Concanavalin-A (Canavalia ensiformis) (P02866 whole entry, looked up): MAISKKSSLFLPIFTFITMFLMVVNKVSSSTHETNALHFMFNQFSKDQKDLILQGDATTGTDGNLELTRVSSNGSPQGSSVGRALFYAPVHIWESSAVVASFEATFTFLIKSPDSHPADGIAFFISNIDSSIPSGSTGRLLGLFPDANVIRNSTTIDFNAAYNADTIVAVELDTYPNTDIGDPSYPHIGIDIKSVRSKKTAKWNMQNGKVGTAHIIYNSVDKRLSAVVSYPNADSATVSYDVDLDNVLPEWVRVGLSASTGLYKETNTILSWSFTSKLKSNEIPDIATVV

Q: For `C=CCN(C(=O)C(c1cccs1)N(CCOCCO)C(=O)/C=C\C(=O)O)c1ccc(OC)cc1` (stereo unspecified), which composite z-score is on record?
A: Its composite z-score is -0.337 and -2.28.

Q: For `C#CCN1C(/C=C/c2ccccc2)C(=O)OC[C@H]1c1ccccc1` (stereo partly specified), which composite z-score is on record?
A: Its composite z-score is -0.243 and 0.199.

Q: `CO[C@@H]1COC(=O)CC=C[C@H](C)COC(=O)[C@H](C)NC(=O)CC=C[C@H]1C` was tested. Which composite z-score did it give?
A: Its composite z-score is 0.161.

Q: How did the composite z-score turn out when `Cc1cc2c(nc1C)CCCN2CC(O)CN1CCCc2nc(-c3ccc(Br)cc3)ccc21` (stereo unspecified) was run?
A: The composite z-score was 0.975 and 1.03.

Q: `C=CCN(CCCCC)C(=O)C(c1cccs1)N(CCOCCO)C(=O)/C=C\C(=O)O` (stereo unspecified) was tested. Which composite z-score did it give?
A: Its composite z-score is -0.611 and -0.988.

Q: Which composite z-score does the source give for `COc1ccc(-c2ccc3c(n2)CCCN3CC(O)CN2CCCc3nc(-c4ccc(Br)cc4)ccc32)cc1` (stereo unspecified) here?
A: The composite z-score was 0.677 and 0.632.

Q: With `C=C[C@H](OC)[C@@H](O)c1ccc(OCCO)cc1` as the compound, how does the composite z-score read?
A: The composite z-score was -2.17 and -0.715.

Q: With `C=CCN(C(=O)C1N(CCCCCCO)C(=O)C2C(C(=O)O)C3C=CC21O3)c1ccc(OC)cc1` (stereo unspecified) as the compound, how does the composite z-score read?
A: The composite z-score was -0.941 and -2.04.

Q: `O=C1C[C@]2(c3ccc([N+](=O)[O-])cc3)C(=O)N(Cc3ccccc3)c3cc(CO)ccc3[C@H]2N1C1CCCCC1` was tested. Which composite z-score did it give?
A: Its composite z-score is 0.28 and 0.772.

Q: With `C=CCN(C(=O)C1N(c2c(Cl)cccc2CO)C(=O)C2C(C(=O)O)C3C=CC21O3)c1ccc(OC)cc1` (stereo unspecified) as the compound, how does the composite z-score read?
A: Its composite z-score is -0.494 and -1.23.

Q: For `C=CCN(C(=O)C1N(CCOCCO)C(=O)C2C(C(=O)O)C3C=CC21O3)C(C)(C)C` (stereo unspecified), which composite z-score is on record?
A: The composite z-score was -0.455 and -0.884.

Q: With `COC(=O)C1=C2N(Cc3ccccc3)C(C)=C(C(=O)OC)[C@@H](c3ccccc3)N2C(=O)[C@](O)(C(=O)OC)C1` as the compound, how does the composite z-score read?
A: The composite z-score was 0.712 and -0.0245.

Q: For `O=c1n(-c2ccccc2)c(=O)n2n1CC[C@@H]1C(=NOC[C@@H](O)COCc3ccco3)[C@H]3O[C@H]3[C@@H](O)[C@@H]12`, which composite z-score is on record?
A: Its composite z-score is -0.331 and 0.101.

Q: For `CC(CO)N1C(=O)[C@@H]2C3C(=O)OCCC=C[C@H]3OC23C=CCN(c2ccc(Cl)cc2)C(=O)[C@@H]13` (stereo partly specified), which composite z-score is on record?
A: The composite z-score was -0.935 and 0.094.

Q: `CC(C)[Si]1(C(C)C)OCc2cc(CCCc3cc4c(c(CCc5ccccc5)n3)[Si](C(C)C)(C(C)C)OC4)nc(CCc3ccccc3)c21` was tested. Which composite z-score did it give?
A: The composite z-score was -1.42 and 0.124.

Q: With `C=CCN(Cc1ccccc1)C(=O)C1N(CCOCCO)C(=O)C2C(C(=O)O)C3C=CC21O3` (stereo unspecified) as the compound, how does the composite z-score read?
A: Its composite z-score is -1.05 and -0.374.

Q: With `C[N+](C)(C)CCCCCCNC(=O)[C@H]1C[C@H]2C(=O)N[C@@H](CCCC[N+](C)(C)C)C(=O)N2[C@H]1c1cccc(OCCO)c1` as the compound, how does the composite z-score read?
A: Its composite z-score is 0.606 and 0.352.

Q: For `CCCCCN1CC=CC23O[C@@H]4C=CCCOC(=O)C4[C@H]2C(=O)N(C(C)CO)[C@@H]3C1=O` (stereo partly specified), which composite z-score is on record?
A: Its composite z-score is -0.0729 and 0.147.

Q: With `O=C1[C@H]2[C@H]3[C@H](O)[C@H](O)CC(=NOCc4ccccc4)[C@H]3CC[C@H]2C(=O)N1Cc1ccccc1` as the compound, how does the composite z-score read?
A: Its composite z-score is -0.229.

Q: For `CO[C@H]1COC(=O)CC=C[C@H](C)[C@H](OC)COC(=O)[C@@H](C)COC(=O)CC=C[C@@H]1C`, which composite z-score is on record?
A: Its composite z-score is -0.413 and -1.52.

Q: With `CN1C(=O)C2CC=C([C@H]3Oc4ccccc4S(=O)(=O)N4CCC[C@@H]34)CC2C1=O` (stereo partly specified) as the compound, how does the composite z-score read?
A: The composite z-score was -0.476 and -1.05.

Q: Which composite z-score does the source give for `C[C@@H](ON=C1[C@H]2CCn3c(=O)n(-c4ccccc4)c(=O)n3[C@H]2[C@H](O)[C@@H]2O[C@H]12)c1cn([C@H](CO)Cc2ccccc2)nn1` here?
A: Its composite z-score is 0.349.

Q: With `CCOC(=O)C[C@H]1[C@H](OC(=O)c2ccccc2-c2ccccc2)[C@@H](NC(=O)Cc2ccc(OC)cc2)c2cc(OCCCO)ccc2N1C(=O)c1ccc2ccccc2n1` as the compound, how does the composite z-score read?
A: The composite z-score was 0.0022 and 0.662.

Q: Which composite z-score does the source give for `CCOC(=O)[C@H](CC(C)C)NC(=O)CCC1CC(OC(=O)NCc2cccc3ccccc23)CC2(CCCC(COC(=O)NCc3ccccc3)O2)O1` (stereo partly specified) here?
A: Its composite z-score is -0.68.

Q: For `Cc1ccc(S(=O)(=O)N[C@@H]2COC(=O)CC=C[C@@H](C)[C@@H]3C=C[C@H](O)[C@@H](COC(=O)CC=C[C@H]2C)O3)cc1`, which composite z-score is on record?
A: Its composite z-score is -0.6 and 0.152.

Q: For `CO[C@@H]1COC(=O)[C@H](Cc2ccccc2)NC(=O)CC=C[C@@H](C)[C@H](OC)COC(=O)[C@@H](C)NC(=O)CC=C[C@H]1C`, which composite z-score is on record?
A: The composite z-score was -0.85 and -0.233.
